# “And” between values parts separate entries of the source, which are not always exact repeats. Equal values may be shown once. The source made the active and inactive calls.
# What was measured:
# [1] = test system: PRMT1 (protein arginine N-methyltransferase 1); experiment: small molecules binding arginine methyltransferase PRMT1 – biochemical, small-molecule microarray, 635 nm fluorescence, primary screen (AID 1088); details: higher = more signal;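 further: binding of Prmt1 protein to compounds spotted on small-molecule microarray slides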
# [2] = growth effects on S. cerevisiae YJM789 – YJM789 clinical isolate, OD600, 24 h, basal, primary screen (AID 1089); details: higher = more signal, called active from +8 up or from −8 down;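 further: growth of clinical yeast isolate S. cerevisiae YJM 789 seeded 1000 cells per well; test concentration not given here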
# [3] = S. pombe growth modifiers, basal conditions – strain 972, OD600, 24 h, no modulator, primary screen (AID 1090);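 further: basal condition with compound alone and no growth modifier present; test concentration not given here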; details: S. pombe 972 growth, higher = more signal, called active from +8 up or from −8 down
# [4] = budding yeast growth modifiers under rapamycin – strain BY4716, OD600, 96 h, primary screen (AID 1091); further: test concentration not given here; details: S. cerevisiae BY4716 + rapamycin, higher = more signal, called active from +8 up or from −8 down
# [5] = biological target: Torsin-1A-interacting protein 2 (Homo sapiens) (UniProt Q8NFQ8); experiment: small molecules binding lysate-expressed LULL1 – cell lysate, human LULL1 lysate, 635/667 nm fluorescence, primary screen (AID 1092); details: small-molecule microarray, hLULL1 lysate binding, 635 nm fluorescence; higher = more signal;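 further: probe is lysate of COS7 cells overexpressing human LULL1; score merges per-feature 667 nm fluorescence with signal-to-noise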
# Chain of Torsin-1A-interacting protein 2 (Homo sapiens) (Q8NFQ8 whole entry, looked up): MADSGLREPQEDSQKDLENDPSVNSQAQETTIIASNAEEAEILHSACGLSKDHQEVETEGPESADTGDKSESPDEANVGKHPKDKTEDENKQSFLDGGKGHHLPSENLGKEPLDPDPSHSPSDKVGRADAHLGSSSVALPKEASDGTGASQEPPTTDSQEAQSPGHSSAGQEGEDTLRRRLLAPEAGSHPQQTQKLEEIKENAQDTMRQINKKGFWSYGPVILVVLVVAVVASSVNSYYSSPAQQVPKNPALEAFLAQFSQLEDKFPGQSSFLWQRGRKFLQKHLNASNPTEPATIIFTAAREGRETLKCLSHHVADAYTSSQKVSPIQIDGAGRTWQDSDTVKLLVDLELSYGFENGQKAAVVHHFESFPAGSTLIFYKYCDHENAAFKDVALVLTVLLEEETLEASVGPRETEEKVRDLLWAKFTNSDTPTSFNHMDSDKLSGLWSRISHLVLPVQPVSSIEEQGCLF
# [6] = optical density change of DRC41 E. coli – strain DRC41, OD650, 24 h, E. coli filamentation project, primary screen (AID 1093);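 further: MC1000 strain lacking acrAB efflux and sulA so SOS filamentation is blocked; test concentration not given here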; details: E. coli DRC41 growth, higher = more signal, called active from +8 up or from −8 down
# [7] = probe aLefty2 binding to arrayed compounds – biochemical, biotinylated probe, 635/667 nm fluorescence, primary screen (AID 1094); details: small-molecule microarray, higher = more signal;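 further: score merges spot fluorescence near 667 nm with spot signal-to-noise ratio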
# [8] = test system: Noggin (protein binding on small-molecule microarray); experiment: small molecules binding Noggin protein – biochemical, 635/667 nm fluorescence, primary screen (AID 1095); details: 635 nm fluorescence, higher = more signal;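 further: score merges 667 nm feature fluorescence with signal to noise over triplicate slides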
# [9] = biological target: Neurogenic locus notch homolog protein 3 (Homo sapiens) (UniProt Q9UM47); experiment: small molecules binding NOTCH3 protein – biochemical, 635/667 nm fluorescence, primary screen (AID 1096); details: small-molecule microarray, 635 nm fluorescence, higher = more signal
# Chain of Neurogenic locus notch homolog protein 3 (Homo sapiens) (Q9UM47 whole entry, looked up): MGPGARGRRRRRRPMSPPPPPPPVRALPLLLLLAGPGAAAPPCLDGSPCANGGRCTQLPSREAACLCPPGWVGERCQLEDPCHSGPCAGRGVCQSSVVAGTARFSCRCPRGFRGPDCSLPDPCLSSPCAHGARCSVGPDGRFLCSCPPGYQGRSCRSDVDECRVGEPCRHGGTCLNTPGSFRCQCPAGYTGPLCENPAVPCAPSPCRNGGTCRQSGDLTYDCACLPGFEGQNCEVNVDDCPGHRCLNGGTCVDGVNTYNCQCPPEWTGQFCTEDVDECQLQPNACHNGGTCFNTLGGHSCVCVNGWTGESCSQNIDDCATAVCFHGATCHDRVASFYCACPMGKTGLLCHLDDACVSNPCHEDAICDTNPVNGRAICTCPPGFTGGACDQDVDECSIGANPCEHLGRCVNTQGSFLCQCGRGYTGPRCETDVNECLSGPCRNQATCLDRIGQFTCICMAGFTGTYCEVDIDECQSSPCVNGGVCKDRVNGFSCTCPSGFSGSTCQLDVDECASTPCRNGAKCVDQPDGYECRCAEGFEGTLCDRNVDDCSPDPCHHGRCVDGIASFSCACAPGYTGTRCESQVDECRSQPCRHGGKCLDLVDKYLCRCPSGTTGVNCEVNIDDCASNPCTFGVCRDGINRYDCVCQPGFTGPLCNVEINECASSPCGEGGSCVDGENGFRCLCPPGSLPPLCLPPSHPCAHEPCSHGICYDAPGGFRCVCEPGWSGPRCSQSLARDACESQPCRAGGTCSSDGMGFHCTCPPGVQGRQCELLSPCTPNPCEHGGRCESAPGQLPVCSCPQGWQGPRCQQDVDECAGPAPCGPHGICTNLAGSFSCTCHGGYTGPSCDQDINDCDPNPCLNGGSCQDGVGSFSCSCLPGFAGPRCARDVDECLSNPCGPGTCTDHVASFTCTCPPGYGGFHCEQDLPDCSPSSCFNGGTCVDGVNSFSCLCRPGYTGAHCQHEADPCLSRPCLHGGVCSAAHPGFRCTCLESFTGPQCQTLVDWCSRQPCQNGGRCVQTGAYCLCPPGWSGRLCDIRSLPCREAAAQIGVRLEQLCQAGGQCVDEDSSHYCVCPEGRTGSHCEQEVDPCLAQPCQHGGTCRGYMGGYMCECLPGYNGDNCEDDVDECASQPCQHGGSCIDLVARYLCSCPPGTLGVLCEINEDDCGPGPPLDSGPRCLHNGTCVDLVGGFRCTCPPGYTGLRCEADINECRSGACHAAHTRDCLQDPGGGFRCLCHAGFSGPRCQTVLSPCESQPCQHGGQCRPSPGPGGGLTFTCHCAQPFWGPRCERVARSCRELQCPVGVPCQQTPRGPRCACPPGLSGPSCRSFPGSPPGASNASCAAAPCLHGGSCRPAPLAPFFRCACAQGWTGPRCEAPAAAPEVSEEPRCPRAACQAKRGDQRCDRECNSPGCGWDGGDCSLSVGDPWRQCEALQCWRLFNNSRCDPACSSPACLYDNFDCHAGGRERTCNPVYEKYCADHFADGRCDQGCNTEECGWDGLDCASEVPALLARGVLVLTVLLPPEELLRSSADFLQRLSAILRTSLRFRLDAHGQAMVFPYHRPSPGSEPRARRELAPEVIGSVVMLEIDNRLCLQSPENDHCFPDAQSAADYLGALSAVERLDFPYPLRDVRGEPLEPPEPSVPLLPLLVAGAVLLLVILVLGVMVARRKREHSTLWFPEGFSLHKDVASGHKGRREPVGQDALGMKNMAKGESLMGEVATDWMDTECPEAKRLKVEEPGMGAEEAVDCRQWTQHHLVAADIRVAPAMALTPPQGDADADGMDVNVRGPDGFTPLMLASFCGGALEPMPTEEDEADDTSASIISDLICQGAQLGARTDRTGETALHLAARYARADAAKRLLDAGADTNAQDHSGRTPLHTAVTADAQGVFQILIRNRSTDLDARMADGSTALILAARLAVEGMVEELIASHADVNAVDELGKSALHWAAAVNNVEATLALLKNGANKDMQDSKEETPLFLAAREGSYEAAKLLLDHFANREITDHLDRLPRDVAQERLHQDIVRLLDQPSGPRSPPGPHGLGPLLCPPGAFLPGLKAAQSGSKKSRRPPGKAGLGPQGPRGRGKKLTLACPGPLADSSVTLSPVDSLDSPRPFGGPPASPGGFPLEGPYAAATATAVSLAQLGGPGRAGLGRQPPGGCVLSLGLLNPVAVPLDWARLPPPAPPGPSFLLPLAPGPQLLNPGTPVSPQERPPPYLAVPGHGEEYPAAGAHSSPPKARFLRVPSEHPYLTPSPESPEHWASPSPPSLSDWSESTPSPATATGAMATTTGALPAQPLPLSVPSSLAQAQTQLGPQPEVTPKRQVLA
# [10] = probe aEGFR binding to arrayed compounds – biochemical, biotinylated probe, 635/667 nm fluorescence, primary screen (AID 1097); details: small-molecule microarray, higher = more signal;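 further: probe is a biotinylated anti-EGFR antibody binding compounds printed on slides; score combines fluorescence near 667 nm and signal to noise of each spot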
# [11] = test system: Plasmodium falciparum Sir2 (PF13_0152, Sir2A); experiment: Plasmodium falciparum Sir2A binding compounds – biochemical, small-molecule microarray, 635 nm fluorescence, primary screen (AID 1098); details: fluorescence 635 nm, higher = more signal;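 further: score merges spot fluorescence intensity with its signal-to-noise ratio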
# [12] = probe aDKK1 binding to arrayed compounds – biochemical, biotinylated probe, 635/667 nm fluorescence, primary screen (AID 1099); details: small-molecule microarray, higher = more signal;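 further: score merges 667nm spot fluorescence with signal to noise across triplicate slides; reference of the scale not given here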
# [13] = probe aCHRDL2 binding to arrayed compounds – biochemical, biotinylated probe, 635/667 nm fluorescence, primary screen (AID 1100); details: small-molecule microarray, higher = more signal
# [14] = change in splice reporter luminescence, either direction, cell-based, HEK293, spliceosome inhibition project, primary screen (AID 1101); details: HEK293 splicing luciferase reporter, 24 h, higher = more signal, called active from +8 up or from −8 down;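 further: HEK293 cells carrying a splicing-competent luciferase reporter gene; test concentration not given here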
# [15] = biological target: Fibroblast growth factor 10 (Homo sapiens) (UniProt O15520); experiment: compounds binding fibroblast growth factor 10 – biochemical, small-molecule microarray, 635 nm fluorescence, primary screen (AID 1102); details: FGF10 binding, fluorescence 635 nm, higher = more signal
# Chain of Fibroblast growth factor 10 (Homo sapiens) (O15520 whole entry, looked up): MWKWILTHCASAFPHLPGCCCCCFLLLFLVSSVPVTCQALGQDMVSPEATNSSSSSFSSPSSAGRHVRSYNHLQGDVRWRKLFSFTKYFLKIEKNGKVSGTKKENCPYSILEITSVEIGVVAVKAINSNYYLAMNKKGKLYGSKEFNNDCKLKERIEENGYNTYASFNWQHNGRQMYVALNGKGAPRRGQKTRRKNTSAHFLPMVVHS
# [16] = test system: glycogen synthase kinase-3 (GSK3A per assay name; protocol says GSK3B); experiment: compounds binding glycogen synthase kinase-3 – biochemical, small-molecule microarray, 635 nm fluorescence, GSK3A, primary screen (AID 1103); details: fluorescence 635 nm, higher = more signal; further: the record names both GSK3A and GSK3B
# [17] = biological target: Epidermal growth factor receptor (Homo sapiens) (UniProt P00533); experiment: compounds binding epidermal growth factor receptor – biochemical, small-molecule microarray, 635 nm fluorescence, primary screen (AID 1104); details: EGFR binding, higher = more signal;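 further: score merges 667 nm emission intensity with spot signal to noise over triplicate slides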
# Chain of Epidermal growth factor receptor (Homo sapiens) (P00533 whole entry, looked up): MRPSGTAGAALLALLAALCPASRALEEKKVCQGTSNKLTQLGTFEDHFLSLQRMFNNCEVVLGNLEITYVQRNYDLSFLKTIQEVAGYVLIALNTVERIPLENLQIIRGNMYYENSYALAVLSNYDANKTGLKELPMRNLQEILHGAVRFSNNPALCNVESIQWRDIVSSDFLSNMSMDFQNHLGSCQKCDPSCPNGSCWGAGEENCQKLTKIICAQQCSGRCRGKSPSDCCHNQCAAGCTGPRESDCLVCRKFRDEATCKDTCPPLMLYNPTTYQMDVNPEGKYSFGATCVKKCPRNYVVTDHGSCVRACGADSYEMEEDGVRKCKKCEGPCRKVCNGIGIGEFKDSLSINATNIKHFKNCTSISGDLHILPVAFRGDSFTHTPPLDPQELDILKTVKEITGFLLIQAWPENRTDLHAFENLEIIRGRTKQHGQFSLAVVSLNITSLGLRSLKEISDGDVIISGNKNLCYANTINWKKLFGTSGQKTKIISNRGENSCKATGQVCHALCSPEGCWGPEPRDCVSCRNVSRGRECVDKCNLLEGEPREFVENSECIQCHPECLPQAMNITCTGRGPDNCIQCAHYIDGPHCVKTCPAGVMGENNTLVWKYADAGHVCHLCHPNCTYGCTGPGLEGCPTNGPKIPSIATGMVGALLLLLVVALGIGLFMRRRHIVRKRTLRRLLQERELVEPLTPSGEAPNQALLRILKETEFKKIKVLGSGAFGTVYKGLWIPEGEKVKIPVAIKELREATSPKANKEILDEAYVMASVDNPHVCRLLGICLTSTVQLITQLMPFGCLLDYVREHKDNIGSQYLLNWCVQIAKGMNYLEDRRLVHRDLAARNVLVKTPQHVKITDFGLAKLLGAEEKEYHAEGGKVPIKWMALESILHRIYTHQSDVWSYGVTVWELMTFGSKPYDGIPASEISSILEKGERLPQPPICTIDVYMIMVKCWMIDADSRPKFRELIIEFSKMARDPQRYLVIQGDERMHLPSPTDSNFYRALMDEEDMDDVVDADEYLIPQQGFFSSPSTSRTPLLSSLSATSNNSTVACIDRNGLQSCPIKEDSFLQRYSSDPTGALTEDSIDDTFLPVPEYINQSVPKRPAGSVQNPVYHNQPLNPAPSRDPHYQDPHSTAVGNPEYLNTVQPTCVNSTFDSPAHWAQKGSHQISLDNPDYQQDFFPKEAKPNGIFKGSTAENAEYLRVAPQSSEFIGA
# [18] = biological target: Follistatin-related protein 3 (Homo sapiens) (UniProt O95633); experiment: compounds binding follistatin-related protein 3 – biochemical, small-molecule microarray, 635 nm fluorescence, primary screen (AID 1105); details: FSTL3 binding, higher = more signal;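 further: score merges emission near 667 nm and signal to noise per printed spot across three slides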
# Chain of Follistatin-related protein 3 (Homo sapiens) (O95633 whole entry, looked up): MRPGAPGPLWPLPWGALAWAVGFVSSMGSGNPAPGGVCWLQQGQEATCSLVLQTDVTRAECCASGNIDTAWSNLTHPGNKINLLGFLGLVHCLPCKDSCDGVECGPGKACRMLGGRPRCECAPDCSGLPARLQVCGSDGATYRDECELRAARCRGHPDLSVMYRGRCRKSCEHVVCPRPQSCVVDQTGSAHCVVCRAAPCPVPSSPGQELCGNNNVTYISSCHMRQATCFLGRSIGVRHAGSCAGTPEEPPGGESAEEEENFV
# [19] = biological target: Dickkopf-related protein 1 (Homo sapiens) (UniProt O94907); experiment: small molecules binding DKK1 protein – biochemical, small-molecule microarray, 635 nm fluorescence scan, primary screen (AID 1106); details: higher = more signal;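 further: score merges emission near 667 nm with signal to noise over three replicate slides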
# Chain of Dickkopf-related protein 1 (Homo sapiens) (O94907 whole entry, looked up): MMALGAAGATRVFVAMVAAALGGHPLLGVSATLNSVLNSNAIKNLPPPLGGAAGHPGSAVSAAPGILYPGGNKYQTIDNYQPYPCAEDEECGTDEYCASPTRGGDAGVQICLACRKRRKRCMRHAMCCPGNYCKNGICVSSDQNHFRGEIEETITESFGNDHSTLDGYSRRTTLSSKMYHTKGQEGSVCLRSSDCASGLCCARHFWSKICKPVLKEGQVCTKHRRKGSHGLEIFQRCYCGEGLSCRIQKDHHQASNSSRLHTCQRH
# [20] = test system: Inhibin beta A chain (activin A); experiment: small molecules binding activin A – biochemical, small-molecule microarray, 635 nm fluorescence scan, primary screen (AID 1107); details: INHBA, higher = more signal;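 further: mouse activin A protein probed at 4.33 µg/mL on printed slides; score merges bound-protein fluorescence near 667 nm with spot signal-to-noise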
SMILES,composite z-score [1],z-score [2],z-score [3],z-score [4],composite z-score [5],z-score [6],composite z-score [7],composite z-score [8],composite z-score [9],composite z-score [10],composite z-score [11],composite z-score [12],composite z-score [13],z-score [14],composite z-score [15],composite z-score [16],composite z-score [17],composite z-score [18],composite z-score [19],composite z-score [20]
CC(CO)N1C(=O)[C@@H]2C3C(=O)OCCC=C[C@H]3OC23C=CCN(Cn2nnc4ccccc42)C(=O)[C@@H]13 (stereo not given in full),-0.414 and 0.262,1.52 (inactive) and -1.09 (inactive),0.102 (inactive) and -0.115 (inactive),0.73 (inactive) and -0.0895 (inactive),0.145 and 3.01,0.775 (inactive) and -0.175 (inactive),-0.223 and -0.0882,-1.78 and 0.0711,-0.391 and 0.347,-0.203 and -0.0828,1.07 and 1.47,-0.26 and -0.125,0.683 and 0.303,-0.0985 (inactive) and 0.148 (inactive),-0.914 and 0.715,-1.38 and -0.212,-1.56 and -0.105,-1.68 and -0.219,-2.03 and -0.18,-0.785 and 0.234
C=CCN(C(=O)C(c1cccs1)N(C(=O)/C=C\C(=O)O)C(C)(C)CO)C(C)(C)C (stereo not given),-0.381 and 0.182,-1.81 (inactive) and -2 (inactive),-1.45 (inactive) and -1.15 (inactive),-0.429 (inactive) and -0.373 (inactive),2.89 and 0.484,2.02 (inactive) and 1.22 (inactive),-0.141 and -0.147,-1.52 and -1.23,-0.97 and -0.967,-0.128 and -0.292,-0.387 and -0.159,-0.136 and -0.239,0.784 and 0.498,-1.67 (inactive) and -1.52 (inactive),-1.22 and -1.16,-0.489 and -0.532,-0.928 and -0.661,-1.54 and -1.07,-1.53 and -1.58,-0.792 and -0.643
C=CCN(CCCC)C(=O)C1N(C(C)(C)CO)C(=O)C2C(C(=O)O)C3C=CC21O3 (stereo not given),-0.278 and -1.01,-0.412 (inactive) and 0.0394 (inactive),0.0945 (inactive) and 0.0925 (inactive),-0.626 (inactive) and -0.302 (inactive),-0.523 and -0.805,-0.21 (inactive) and -0.367 (inactive),-0.223 and -0.124,-2.07 and -1.17,-0.732 and -0.74,-0.23 and -0.336,0.645 and 0.0697,-0.188 and -0.123,0.717 and 0.644,0.395 (inactive) and 0.383 (inactive),-1.84 and -0.834,-2.07 and -1.67,-1.97 and -1.42,-2 and -2.8,-2.4 and -1.9,-3.85 and -3
CC(CO)N1C(=O)[C@@H]2C3C(=O)OCCC=C[C@H]3OC23C=CCN(CCN2CCOCC2)C(=O)[C@@H]13 (stereo not given in full),-0.353 and 1.34,0.517 (inactive) and -1.32 (inactive),-0.0581 (inactive) and -1.22 (inactive),0.565 (inactive) and -0.233 (inactive),-0.634 and 3.22,-0.381 (inactive) and -0.16 (inactive),-0.186 and 0.166,-0.0409 and 0.0947,0.331 and 0.465,-0.207 and -0.0046,0.53 and 0.55,-0.278 and 0.0598,-0.389 and 0.466,0.388 (inactive) and -0.153 (inactive),-0.131 and -0.0694,-0.496 and 0.65,-0.51 and -0.235,-0.0214 and -0.166,0.0325 and -0.442,0.621 and 1.59
C[C@@H](c1ccccc1)N1C(=O)[C@H]2[C@H]3[C@H](O)[C@H](O)CC(=O)[C@@H]3CC[C@H]2C1=O,0.745,-2.24 (inactive),-0.971 (inactive),-0.727 (inactive),0.775,-0.46 (inactive),-0.0978,0.798,0.82,0.596,0.11,-0.152,-0.706,-1.26 (inactive),0.685,0.59,0.43,0.599,0.943,-0.838
CC(=O)OC[C@H]1O[C@H](C#CC(C)(C)C)C=C[C@@H]1OC(C)=O,0.975,-0.0789 (inactive),-1.48 (inactive),-0.589 (inactive),1.3,0.459 (inactive),-0.177,0.369,0.695,0.0168,0.731,0.202,-0.508,1.16 (inactive),0.871,0.225,0.274,1.31,0.535,-0.209
C=CCN(CCCC)C(=O)C1N(c2c(Cl)cccc2CO)C(=O)C2C(C(=O)O)C3C=CC21O3 (stereo not given),-0.502 and 0.174,0.381 (inactive) and 0.588 (inactive),-0.162 (inactive) and -0.186 (inactive),0.258 (inactive) and -0.535 (inactive),-1.27 and 3.03,0.455 (inactive) and 3.02 (inactive),-0.0948 and -0.113,-2.38 and -0.509,-1.73 and -0.0461,-0.308 and -0.0286,0.934 and -0.194,0.0215 and -0.0881,1.08 and 0.748,-0.786 (inactive) and -0.929 (inactive),-0.613 and -1.38,-2.1 and -0.938,-1.71 and -1.18,-2.37 and -1.28,-2.46 and -2.71,-1.41 and -0.0137
C=CCN(CCCC)C(=O)C(c1cccs1)N(CCOCCO)C(=O)/C=C\C(=O)O (stereo not given),-1.08 and 0.596,-1.98 (inactive) and -1.34 (inactive),-0.745 (inactive) and -0.342 (inactive),-0.604 (inactive) and -0.397 (inactive),0.657 and 2.51,1.02 (inactive) and 1.45 (inactive),-0.145 and -0.139,-1.73 and -0.798,-0.852 and -0.503,-0.236 and -0.148,1.66 and -1.5,0.103 and -0.18,0.792 and 0.161,-1.21 (inactive) and -1.32 (inactive),-1.19 and -0.522,-1.39 and -0.479,-2.24 and -0.346,-1.97 and -0.993,-1.56 and -1.03,-0.593 and 0.566

# Source: PubChem BioAssay
